Assay results taken from PubChem BioAssay (NCATS).
“And” between values parts separate entries of the source, which are not always exact repeats. Equal entries are not always repeated. A number with no mark means an inactive call. Results filed as inconclusive are left out. A call without a number means that no potency is given here. The source made the active and inactive calls. Unless noted, calls come from the whole dose curve; as a rule, active = well fitted curve in the direction sought with a large enough effect; inconclusive = small, poorly fitted or top-dose-only effect, or another doubt; inactive = no such curve, though single readings can be large; an effect the other way counts as inactive or inconclusive.

What was measured:
[1] = system: UISO; assay: qHTS assay to identify novel small-molecules to repurpose for Merkel cell carcinoma treatment (AID 1296009); settings: MCC and control cell lines, CellTiter-Glo viability, 72 h; series mostly up to 46 µM; note: nearly all actives have a fitted effect of over 60% in size; note: potency is the fitted concentration of half-maximal effect
Summary of the method: (§1)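 After compound transfer in DMSO, plates were kept 72 hr at 37 degree celsius. Luminescent ATP signal from CellTiter-Glo served as viability measure, normalized against DMSO and no-cell controls.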

[2] = system: WaGa; assay: as above; settings: MCC and control cell lines, CellTiter-Glo viability, 72 h; series mostly up to 46 µM
Summary of the method: as §1

[3] = system: C33A; assay: Primary qHTS to identify gynecologic anti-cancer compounds using libraries of approved drugs and bioactive compounds (AID 1345084); settings: Gynecologic cancer cell panel viability, ATPlite luminescence, 48 h; series mostly up to 57.5 µM; note: nearly all actives have a fitted effect of over 55% in size; note: potency is the fitted concentration of half-maximal effect
Summary of the method: (§2)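 Cells, 1,000 per well, were allowed to settle for 16 h at 37 C before compound addition. Five concentrations were tested for 48 h, and viability was read by ATPlite luminescence after 15 min at room temperature.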

[4] = system: CASKI; assay: as above; settings: Gynecologic cancer cell panel viability, ATPlite luminescence, 48 h; series mostly up to 57.5 µM
Summary of the method: as §2

[5] = system: Es-2; assay: as above; settings: Gynecologic cancer cell panel viability, ATPlite luminescence, 48 h; series mostly up to 57.5 µM
Summary of the method: as §2

[6] = system: HeLa; assay: as above; settings: Gynecologic cancer cell panel viability, ATPlite luminescence, 48 h; series mostly up to 57.5 µM
Summary of the method: as §2

[7] = system: Hek293T; assay: as above; settings: Gynecologic cancer cell panel viability, ATPlite luminescence, 48 h, control line for the selectivity index; series mostly up to 57.5 µM
Summary of the method: as §2

[8] = system: JEG-3; assay: as above; settings: Gynecologic cancer cell panel viability, ATPlite luminescence, 48 h; series mostly up to 57.5 µM
Summary of the method: as §2

[9] = system: OV90; assay: as above; settings: Gynecologic cancer cell panel viability, ATPlite luminescence, 48 h; series mostly up to 57.5 µM
Summary of the method: as §2

[10] = system: PA-1; assay: as above; settings: Gynecologic cancer cell panel viability, ATPlite luminescence, 48 h; series mostly up to 57.5 µM
Summary of the method: as §2

[11] = system: SKOV3; assay: as above; settings: Gynecologic cancer cell panel viability, ATPlite luminescence, 48 h; series mostly up to 57.5 µM
Summary of the method: as §2

[12] = system: Tov-21-G; assay: as above; settings: Gynecologic cancer cell panel viability, ATPlite luminescence, 48 h; series mostly up to 57.5 µM
Summary of the method: as §2

[13] = system: Tov112D; assay: as above; settings: Gynecologic cancer cell panel viability, ATPlite luminescence, 48 h; series mostly up to 57.5 µM
Summary of the method: as §2

[14] = system: CAOV3; assay: as above; settings: Gynecologic cancer cell panel viability, ATPlite luminescence, 48 h; series mostly up to 57.5 µM
Summary of the method: as §2

[15] = system: astro; assay: Drug repurposing screens with cells derived from glioblastoma tumor samples (AID 1345199); settings: viability, ATP luminescence, 48 h; series mostly up to 45.9 µM; note: nearly all actives have a fitted effect of over 40% in size
Summary of the method: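 Four patient lines of CD133+ GBM neurospheres were screened at several concentrations; hits were retested in those lines plus three slower-growing GBM lines, using 48-hour treatment and ATP-based viability.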

[16] = molecular target: Nuclear receptor subfamily 1 group I member 2 (Rattus norvegicus) (UniProt Q9R1A7); assay: qHTS assay for small molecule activators of the rat pregnane X receptor (rPXR) signaling pathway (AID 651751; call rule not given here); settings: rPXR reporter cells, luciferase (One-Glo), 24 h
Chain of Nuclear receptor subfamily 1 group I member 2 (Rattus norvegicus) (Q9R1A7 whole entry, looked up): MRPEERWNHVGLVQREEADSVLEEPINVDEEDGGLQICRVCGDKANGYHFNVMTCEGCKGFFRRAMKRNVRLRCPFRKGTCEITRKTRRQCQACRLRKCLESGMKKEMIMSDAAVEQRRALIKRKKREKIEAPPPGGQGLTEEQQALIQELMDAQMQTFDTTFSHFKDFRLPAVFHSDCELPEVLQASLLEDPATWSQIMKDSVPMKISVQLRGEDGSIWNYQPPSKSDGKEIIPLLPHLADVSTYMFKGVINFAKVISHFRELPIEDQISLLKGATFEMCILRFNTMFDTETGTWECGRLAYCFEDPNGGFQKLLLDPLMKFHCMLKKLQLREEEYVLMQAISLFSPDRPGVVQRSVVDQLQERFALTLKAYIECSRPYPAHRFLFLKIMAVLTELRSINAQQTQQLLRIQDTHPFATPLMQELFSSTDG

For `CCOCCn1c(C2CCN(CCc3ccc(C(C)(C)C(=O)O)cc3)CC2)nc2ccccc21`, which Potency [1] is on record?
Its Potency is “inactive”.

What about the Potency [2] of the same molecule?
Its Potency is “inactive”.

What about the Potency [3] of the same molecule?
Its Potency is “inactive”.

And the Potency [4]?
The Potency was “inactive”.

What about the Potency [5] of the same molecule?
The Potency was “inactive”.

What about the Potency [6] of the same molecule?
Its Potency is “inactive”.

And the Potency [7]?
The Potency was “inactive”.

What about the Potency [8] of the same molecule?
The Potency was “inactive”.

And the Potency [9]?
The Potency was “inactive”.

What about the Potency [10] of the same molecule?
The Potency was “inactive”.

What about the Potency [11] of the same molecule?
The Potency was “inactive”.

What about the Potency [12] of the same molecule?
The Potency was “inactive”.

And the Potency [13]?
The Potency was “inactive”.

Which results are given for `CC(C)NCCCC1(C(N)=O)c2ccccc2-c2ccccc21`?
Potency [1]: inactive; Potency [2]: inactive; Potency [3]: inactive; Potency [4]: inactive; Potency [5]: inactive; Potency [6]: inactive; Potency [7]: inactive; Potency [8]: inactive; Potency [9]: inactive; Potency [10]: inactive; Potency [11]: inactive; Potency [12]: inactive; Potency [13]: inactive

How did the Potency [1] turn out when `CC(C)=CCNc1ncnc2c1ncn2[C@@H]1O[C@H](CO)[C@@H](O)[C@H]1O` was run?
Its Potency is 1.88 µM (active).

And the Potency [2]?
The Potency was 2.99 µM (active).

What about the Potency [3] of the same molecule?
The Potency was 12.6 µM (active).

What about the Potency [14] of the same molecule?
Its Potency is 7.94 µM (active).

What about the Potency [4] of the same molecule?
The Potency was 12.6 µM (active).

And the Potency [5]?
Its Potency is 25.1 µM (active).

What about the Potency [6] of the same molecule?
The Potency was 14.1 µM (active).

And the Potency [9]?
Its Potency is 17.8 µM (active).

And the Potency [10]?
The Potency was 7.94 µM (active).

And the Potency [11]?
The Potency was 11.2 µM (active).

And the Potency [12]?
The Potency was 10 µM (active).

What about the Potency [13] of the same molecule?
The Potency was 7.08 µM (active).

Which results are given for `CNC[C@H](O)[C@@H](O)[C@H](O)[C@H](O)CO`?
Potency [1]: inactive; Potency [2]: inactive; Potency [3]: inactive; Potency [14]: inactive; Potency [4]: inactive; Potency [5]: inactive; Potency [6]: inactive; Potency [8]: inactive; Potency [9]: inactive; Potency [10]: inactive; Potency [11]: inactive; Potency [12]: inactive; Potency [13]: inactive

How did the Potency [1] turn out when `c1ccc2occc2c1` was run?
The Potency was “inactive”.

What about the Potency [2] of the same molecule?
Its Potency is “inactive”.

And the Potency [3]?
The Potency was “inactive”.

What about the Potency [14] of the same molecule?
The Potency was “inactive”.

And the Potency [4]?
The Potency was “inactive”.

And the Potency [5]?
The Potency was “inactive”.

And the Potency [6]?
The Potency was “inactive”.

And the Potency [7]?
The Potency was “inactive”.

And the Potency [8]?
The Potency was “inactive”.

And the Potency [9]?
Its Potency is “inactive”.

What about the Potency [10] of the same molecule?
Its Potency is “inactive”.

And the Potency [12]?
Its Potency is “inactive”.

What about the Potency [13] of the same molecule?
The Potency was “inactive”.

What about the Potency [15] of the same molecule?
Its Potency is “inactive”.

What about the max response [16] of the same molecule?
Its max response is 2.28% and 7.63% and -1.22%.

Which Potency [1] does the source give for `COc1ccccc1N1CCN(CC(O)COc2cc(OC)c(OC)c(OC)c2)CC1` (stereo not given) here?
Its Potency is “inactive”.

And the Potency [2]?
The Potency was “inactive”.

And the Potency [3]?
The Potency was “inactive”.

And the Potency [4]?
The Potency was “inactive”.

And the Potency [5]?
The Potency was “inactive”.

What about the Potency [6] of the same molecule?
Its Potency is “inactive”.

What about the Potency [7] of the same molecule?
Its Potency is “inactive”.

And the Potency [8]?
The Potency was “inactive”.

What about the Potency [9] of the same molecule?
Its Potency is “inactive”.

And the Potency [10]?
The Potency was “inactive”.

And the Potency [11]?
Its Potency is “inactive”.

And the Potency [12]?
Its Potency is “inactive”.

And the Potency [13]?
The Potency was “inactive”.

How did the Potency [1] turn out when `C=C(C)C(=O)OCC(O)CO` (stereo not given) was run?
The Potency was “inactive”.

And the Potency [2]?
The Potency was “inactive”.

And the Potency [3]?
Its Potency is “inactive”.

What about the Potency [14] of the same molecule?
Its Potency is “inactive”.

And the Potency [5]?
The Potency was “inactive”.

What about the Potency [6] of the same molecule?
Its Potency is “inactive”.

And the Potency [7]?
The Potency was “inactive”.

And the Potency [8]?
The Potency was “inactive”.

And the Potency [9]?
Its Potency is “inactive”.

And the Potency [10]?
The Potency was “inactive”.

And the Potency [11]?
The Potency was “inactive”.

And the Potency [12]?
The Potency was “inactive”.

What about the Potency [13] of the same molecule?
The Potency was “inactive”.

`NC(=O)NC1N=C([O][Al])NC1=O` (stereo not given) was tested. Which Potency [1] did it give?
Its Potency is “inactive”.

What about the Potency [2] of the same molecule?
Its Potency is “inactive”.

And the Potency [3]?
The Potency was “inactive”.

And the Potency [14]?
Its Potency is “inactive”.

And the Potency [4]?
The Potency was “inactive”.

What about the Potency [5] of the same molecule?
Its Potency is “inactive”.

What about the Potency [6] of the same molecule?
Its Potency is “inactive”.

What about the Potency [7] of the same molecule?
Its Potency is “inactive”.

And the Potency [8]?
The Potency was “inactive”.

What about the Potency [9] of the same molecule?
The Potency was “inactive”.

And the Potency [11]?
The Potency was “inactive”.

What about the Potency [12] of the same molecule?
The Potency was “inactive”.

And the Potency [13]?
Its Potency is “inactive”.
